Laboratory results reported in PubChem BioAssay (NCI).
Compounds without any hit were thinned out: in the full panel of roughly 83,000, 20% have a hit.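 Compound tested at a single concentration for 48 hours in 96-well plates; a percent growth value below 10 was scored as active.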 Unmarked numbers belong to inactive results. Calls of active or inactive are those of the source.

Assays:
Experiment in all cases: NCI-60 one-dose screen, 48 h (100 = growth as untreated, 0 = no growth, -100 = all killed)
Conditions in all cases: 10 µM unless noted
DU-145 prostate = test system: DU-145 prostate
K-562 leukemia = test system: K-562 leukemia
MALME-3M melanoma = test system: MALME-3M melanoma
MDA-MB-231 breast = test system: MDA-MB-231 breast
RXF 393 renal = test system: RXF 393 renal
SF-268 CNS = test system: SF-268 CNS
SF-295 CNS = test system: SF-295 CNS
SF-539 CNS = test system: SF-539 CNS
UACC-257 melanoma = test system: UACC-257 melanoma
M14 melanoma = test system: M14 melanoma

SMILES | growth (DU-145 prostate) | growth (K-562 leukemia) | growth (MALME-3M melanoma) | growth (MDA-MB-231 breast) | growth (RXF 393 renal) | growth (SF-268 CNS) | growth (SF-295 CNS) | growth (SF-539 CNS) | growth (UACC-257 melanoma) | growth (M14 melanoma)
CN(C)c1nc(NCCNS(=O)(=O)c2ccc(C3=Nc4c(N)nc(N)nc4NC(c4ccc(C(F)(F)F)cc4)C3)cc2)nc(N2CCOCC2)n1 (stereo not given) | 61.8% | 9.12% (active) | 60.3% | 38.5% | 16.6% | 38.6% | 45.5% | 34.3% | 52.9% | 28%
COc1cc(/C=C/C(=O)c2cnn(-c3cc(=O)[nH]c4ccc(Cl)cc34)c2C)cc(OC)c1OC | -72.8% (active) | -12.4% (active) | -20.4% (active) | -5.1% (active) | -84.1% (active) | -23.8% (active) | -71.5% (active) | -69.3% (active) | -33.8% (active) | -49% (active)
O=C(O)CC1S/C(=N/N=C/c2nc3ccccc3s2)NC1=O (stereo not given) | 95.8% | 94.1% | 107% | 102% | 134% | 85.5% | 104% | 98.1% | 105% | 90.4%
O=Cc1cncc(-c2ccc3ncnc(N4CCc5cc(F)c(Cl)cc54)c3c2)c1 | 22.5% | 35.5% | 23.7% | 28.2% | -7.23% (active) | 42.1% | 19.2% | 25.8% | 59.1% | 48.6%
Cc1ccccc1Nc1nnc(-c2c[nH]c3ccccc23)o1 | 26.4% | 7.28% (active) | 33.5% | 26.9% | -4.44% (active) | 59% | 8.71% (active) | -25.9% (active) | 49.7% | 6.24% (active)
Nc1nn2c(-c3cc4cc(Br)ccc4oc3=O)ccnc2c1N=Nc1ccc(S(N)(=O)=O)cc1 | 99.7% | 53.9% | 70.5% | -8.56% (active) | 87.1% | 78.5% | 62.2% | 55.1% | 101% | 62.2%
N#C/C(=C/c1ccc(Cl)cc1)c1nnc(NC(=O)c2ccc(-n3c(=O)[nH]c4ccccc4c3=O)cc2)s1 | 85.1% | 99% | 68.2% | -5.08% (active) | 20.1% | 73.2% | 96.3% | 24.1% | 102% | 78.8%
OC1CCC(Cn2c(C(F)(F)F)cc3c(Cl)ncnc32)CC1 (stereo not given) | 10.5% | -3.95% (active) | 79.3% | 2.76% (active) | 63.1% | -36.4% (active) | 75.6% | 75.6% | 9.12% (active) | -44.1% (active)
C/C(=N\Nc1ccc(C(=O)O)cc1)c1cnn(-c2cc(=O)[nH]c3ccc(C)cc23)c1C | 107% | 101% | 83.3% | 91.1% | 93.7% | 97.2% | 95.5% | 101% | 106% | 96.3%
O=C(CSc1nc2ccccc2c(=O)[nH]1)NNC(=O)c1ccccc1Cl | 110% | 103% | 105% | 99.8% | 117% | 106% | 112% | 96.5% | 95% | 110%
O=C(Cn1c(-c2ccccc2)nc2ccccc21)N=Nc1c(O)[nH]c2ccc(Br)cc12 | 3.6% (active) | 6% (active) | -20.5% (active) | -56.8% (active) | -80% (active) | -0.321% (active) | -80.4% (active) | -80.9% (active) | 9.11% (active) | 5.92% (active)
COc1ccc2c(c1)C(Sc1ccc(Cl)cc1)c1c(nc(N)c(C#N)c1N)O2 (stereo not given) | 86% | 47.6% | 82.2% | 56.4% | 56.4% | 46% | 55.7% | 61.8% | 104% | 66.4%
O=C(Nc1nc2ccc([N+](=O)[O-])cc2s1)Nc1ccc(Cl)cc1Cl | 64.1% | 24.6% | 52.4% | 1.5% (active) | 20% | 66.1% | 17.2% | 11.7% | 60.3% | 77.9%
O=C(N=Nc1c(O)[nH]c2ccc(Cl)cc12)c1ccc2nc(-c3ccc(Cl)cc3)[nH]c2c1 | 5.09% (active) | 8.93% (active) | -1.72% (active) | -79.9% (active) | -27.7% (active) | 0.662% (active) | -12.5% (active) | -93.6% (active) | 57.8% | -6.49% (active)
COc1cc(C2CC(c3cc(OC)c(OC)c(OC)c3)=Nc3c(N)nc(N)nc3N2)ccc1Oc1nc(Nc2ccc(F)cc2)nc(N(C)C)n1 (stereo not given) | 70.7% | 15.1% | 78.6% | 24.6% | 26.5% | 63.5% | 61.3% | 62% | 58.9% | 66.5%
c1n[nH]cc1-c1nc2ccc3cn[nH]c3c2c2c1CCCC2 | 93% | 101% | 72.9% | 58.3% | 44.8% | 94.1% | 89.4% | 80.8% | 100% | 93.2%
CCCn1c(NC(=O)c2cccc(C(N)=O)c2)nc2cc(CN3CCCCC3)ccc21 | 103% | 72.3% | 98% | 142% | 64.5% | 111% | 107% | 107% | 113% | 13.8%
Cc1cc(Cl)ccc1NC(=O)Nc1ccc(-c2ccc3c(c2)NC(=O)/C3=C\c2ccc[nH]2)cc1 | 96.3% | 83.3% | 99.9% | 108% | 122% | 109% | 105% | 91.9% | 117% | 108%
Cc1ccc(C(C(=O)NC2CCCCC2)N(Cc2ccccc2Cl)C(=O)c2ccc(CN3CCOCC3)o2)o1 (stereo not given) | 101% | 81.6% | 109% | 85.5% | 93.4% | 83.5% | 91.8% | 99.4% | 103% | 98.6%
CN(C)C(=O)c1cc(-c2ccc3ncnc(N4CCc5cc(F)c(Cl)cc54)c3c2)cnc1N | 23% | -21.7% (active) | -57.7% (active) | -49.2% (active) | -73.7% (active) | 24.2% | -73.1% (active) | -73.2% (active) | 4.11% (active) | -36.7% (active)
COc1cc(C2CC(c3ccc(F)cc3)=Nc3c(N)nc(N)nc3N2)ccc1Oc1nc(Nc2ccc(F)cc2)nc(N(C)C)n1 (stereo not given) | 55.8% | 15.5% | 52.5% | 44.2% | 17.2% | 63.4% | 40.3% | 69.6% | 38.7% | 56.6%
CC1=C(C(=O)OC(C)C)C(c2ccc(O)cc2)NC(=O)N1 (stereo not given) | 111% | 98.5% | 102% | 101% | 104% | 115% | 105% | 101% | 96.5% | 99.8%
Cc1ccc2c(c1)nc(-c1ccccc1)n2CC(=O)N=Nc1c(O)[nH]c2ccc(Cl)cc12 | -38% (active) | -3.37% (active) | -28.6% (active) | -80.5% (active) | -88.4% (active) | 2.28% (active) | -62.4% (active) | -90.3% (active) | -28.2% (active) | -28.4% (active)
CCOc1ccc(-c2cc(-c3cc(C(C)C)c(O)cc3C)nn2-c2ccc(S(N)(=O)=O)cc2)cc1 | 34.6% | 12.4% | 65.8% | 37.5% | 38.9% | 44.1% | 35.6% | 11.9% | 46.8% | 49.3%
COc1ccc2c(c1)N=c1c-2cc2c(O)[nH]c(=S)n2c1=O | 50.8% | 19.7% | 54.8% | 42.1% | 11.4% | 84.4% | 26.1% | -7.78% (active) | 53.4% | 40%
COc1cccc(NC(=O)c2ccc(NC(=O)CCl)s2)c1 | 88.1% | 4.03% (active) | 45.5% | -26.5% (active) | 56.9% | 45.7% | 65.4% | 38.4% | 27.7% | 14.2%
COc1ccc(N=Nc2c(N)nn3c(-c4cc5cc(Br)ccc5oc4=O)ccnc23)cc1 | 37.3% | 48.4% | 46.4% | -27.3% (active) | -41.8% (active) | 23.2% | -33.6% (active) | 15.6% | 78.1% | 52.5%
